Assay outcomes deposited in PubChem BioAssay by Broad Institute.
IDE exosite FP: exo-site inhibitors of human IDE, primary screen, biochemical, fluorescence anisotropy, probe displacement; Insulin-degrading enzyme (Homo sapiens), P14735; purified IDE, FL-6b probe fluorescence polarization; stronger effect = lower value; z-score at 20 µM; 6.3% of 17,000 active; AID 1259349, 2017;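 active means z-score of -3 or lower, meaning strong loss of probe binding signal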;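 further: His-tagged human IDE residues 42-1019 made in E. coli with 30 nM FL-6b probe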
Target sequence (P14735 42-1019 limits assumed): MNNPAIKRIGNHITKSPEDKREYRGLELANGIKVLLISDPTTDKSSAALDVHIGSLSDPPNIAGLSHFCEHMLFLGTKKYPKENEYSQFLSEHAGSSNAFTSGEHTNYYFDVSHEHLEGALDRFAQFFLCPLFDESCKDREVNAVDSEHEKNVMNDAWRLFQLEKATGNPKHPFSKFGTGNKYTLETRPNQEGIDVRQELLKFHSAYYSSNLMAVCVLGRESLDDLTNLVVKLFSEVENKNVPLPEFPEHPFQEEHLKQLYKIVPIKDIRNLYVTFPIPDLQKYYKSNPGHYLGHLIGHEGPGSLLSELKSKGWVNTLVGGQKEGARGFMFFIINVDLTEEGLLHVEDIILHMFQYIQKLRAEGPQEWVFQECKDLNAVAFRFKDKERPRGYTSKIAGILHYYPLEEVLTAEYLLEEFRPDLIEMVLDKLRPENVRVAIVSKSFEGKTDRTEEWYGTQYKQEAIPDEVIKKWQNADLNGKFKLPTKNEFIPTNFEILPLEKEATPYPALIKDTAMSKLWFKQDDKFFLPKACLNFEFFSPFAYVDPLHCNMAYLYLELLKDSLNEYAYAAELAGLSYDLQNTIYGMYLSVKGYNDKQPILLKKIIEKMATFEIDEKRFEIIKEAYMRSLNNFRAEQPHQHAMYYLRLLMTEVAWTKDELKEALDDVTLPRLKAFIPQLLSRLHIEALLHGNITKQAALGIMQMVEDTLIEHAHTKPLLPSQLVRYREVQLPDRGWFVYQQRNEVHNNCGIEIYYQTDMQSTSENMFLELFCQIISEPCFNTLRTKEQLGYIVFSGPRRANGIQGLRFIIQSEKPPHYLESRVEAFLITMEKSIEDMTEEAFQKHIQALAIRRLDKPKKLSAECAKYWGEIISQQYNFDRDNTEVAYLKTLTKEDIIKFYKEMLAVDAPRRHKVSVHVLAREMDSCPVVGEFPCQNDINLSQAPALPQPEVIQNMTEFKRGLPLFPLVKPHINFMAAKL
Hits are given with their value. Only a selection was taken, and hits are over-represented in it overall.

Screening CCCNC(=O)[C@@H]1[C@@H](CO)[C@@H]2Cn3c(cccc3=O)[C@@H]2N1Cc1cccc(F)c1 returned IDE exosite FP inactive.
OC[C@@H]1[C@@H](c2ccc(C#Cc3ccccc3F)cc2)[C@@H]2CN(CC3CCOCC3)CCCCN12 was read as IDE exosite FP inactive.
`Cc1cccc(-c2ccc([C@@H]3[C@@H](CO)N4CCCCN(C(=O)c5cccnc5)C[C@@H]34)cc2)c1` gave IDE exosite FP -3.3.
Screening COc1ccc(C[C@@H]2CCn3nncc3COC[C@@H](CC(C)C)NC2=O)cc1 returned IDE exosite FP inactive.
Screening O=C(C1CC1)N1CC(=O)N2[C@@H](CO)[C@H](c3ccc(C#CCc4ccccc4)cc3)[C@@H]2C1 returned IDE exosite FP inactive.
`CC(=O)N(C[C@@H]1[C@@H](c2ccc(C3=CCCC3)cc2)[C@@H](CO)N1CC1CC1)C(C)C` gave IDE exosite FP inactive.
O=S(=O)(c1ccccc1F)N1CCCCN2[C@H](CO)[C@@H](c3ccc(-c4cccnc4)cc3)[C@H]2C1 was read as IDE exosite FP inactive.
Screening CC=Cc1ccc2n(c1=O)C[C@H]1[C@H](CO)[C@@H](C(=O)NCC(F)(F)F)N(C(=O)c3cccnc3)[C@@H]21 (mixture of isomers) returned IDE exosite FP inactive.
CC(C)NC(=O)N(C)C[C@@H]1Oc2ccc(NC(=O)Cc3ccccc3)cc2CC(=O)N([C@@H](C)CO)C[C@@H]1C was read as IDE exosite FP inactive.
`N#C[C@H]1[C@@H](c2ccc(-c3ccccc3F)cc2)[C@H](CO)N1C(=O)Cc1ccccc1` gave IDE exosite FP inactive.
Screening O=C(NC1CCCC1)N1CCCCN2[C@H](C1)[C@H](c1ccc(-c3cncnc3)cc1)[C@@H]2CO returned IDE exosite FP inactive.
Screening Cn1cnc(S(=O)(=O)N2CCCCN3[C@H](C2)[C@@H](c2ccc(-c4ccccc4)cc2)[C@@H]3CO)c1 returned IDE exosite FP inactive.
For N#C[C@@H]1[C@@H](c2ccc(-c3ccncc3)cc2)[C@@H](CO)N1C(=O)Cc1ccccc1 the results were IDE exosite FP inactive.
For Cc1ccccc1-c1ccc([C@H]2[C@H]3CN(C(=O)c4ccccc4)CC(=O)N3[C@H]2CO)cc1 the results were IDE exosite FP inactive.
Screening Cc1cccc(-c2ccc([C@H]3[C@H](CO)N4CCCCN(C(=O)c5cccnc5)C[C@@H]34)cc2)c1 returned IDE exosite FP inactive.
Screening Cn1cnc(S(=O)(=O)N2CCCCN3[C@@H](CO)[C@@H](c4ccc(-c5ccccc5F)cc4)[C@@H]3C2)c1 returned IDE exosite FP -5.6.
For O=C(CN1CCOCC1)N1CC(=O)N2[C@H](C1)[C@H](c1ccc(-c3cccc(F)c3)cc1)[C@@H]2CO the results were IDE exosite FP inactive.
Screening Cc1ccc(-c2ccc([C@@H]3[C@@H](CO)N4C(=O)CN(C(=O)c5ccncc5)C[C@H]34)cc2)cc1 returned IDE exosite FP inactive.
C/C=C/c1ccc([C@@H]2[C@@H](CO)N(C(=O)C3CC3)[C@H]2CN(C)C(=O)CC)cc1 was read as IDE exosite FP inactive.
`CCC(=O)Nc1ccc2c(c1)C(=O)N(C)C[C@H](OC)[C@@H](C)CN(C(=O)Cc1cccnc1)[C@@H](C)CO2` gave IDE exosite FP inactive.
`COc1ccccc1-c1ccc([C@H]2[C@@H](CO)N3CCCCN(S(=O)(=O)c4cn(C)cn4)C[C@H]23)cc1` gave IDE exosite FP -9.3.
`CCC(=O)N1CC(=O)N2[C@H](CO)[C@@H](c3ccc(-c4cccnc4)cc3)[C@@H]2C1` gave IDE exosite FP inactive.
Screening CO[C@@H]1CC[C@@H]2CCN(C)C(=O)[C@@H](C)CN(C)C(=O)c3cc(C#N)ccc3OC[C@@H]1O2 returned IDE exosite FP inactive.
Screening CCC(=O)N1CC(=O)N2[C@H](C1)[C@@H](c1ccc(C#CCc3ccccc3)cc1)[C@@H]2CO returned IDE exosite FP inactive.
CN(C)CC#Cc1ccc([C@H]2[C@H]3CN(C(=O)c4ccccc4)CC(=O)N3[C@H]2CO)cc1 was read as IDE exosite FP inactive.
`CO[C@H]1CN(C)C(=O)c2cc(NC(=O)CC(F)(F)F)ccc2OC[C@H](C)N(CC2CC2)C[C@H]1C` gave IDE exosite FP inactive.
For CO[C@@H]1CC[C@@H]2CCOc3c(C#N)cccc3C(=O)N(C)C[C@H](c3ccccc3)CC(=O)N(C)C[C@H]1O2 the results were IDE exosite FP inactive.
For O=C(C[C@@H]1C[C@H]2c3cc(NC(=O)c4cccnc4)ccc3O[C@H]2[C@@H](CO)O1)NCc1cc(F)ccc1F the results were IDE exosite FP inactive.
CCS(=O)(=O)N1CCCCN2[C@H](CO)[C@H](c3ccc(C#Cc4ccccn4)cc3)[C@@H]2C1 was read as IDE exosite FP inactive.
For O=C(c1ccccn1)N1CC(=O)N2[C@H](C1)[C@H](c1ccc(C#CCc3ccccc3)cc1)[C@@H]2CO the results were IDE exosite FP inactive.
Cc1cccc(-c2ccc([C@@H]3[C@H](CO)N4CCCCN(C(=O)NC(C)C)C[C@@H]34)cc2)c1 was read as IDE exosite FP -11.
`COc1cccc(C#Cc2ccc([C@H]3[C@@H](CO)N4C(=O)CN(C(=O)C5CC5)C[C@H]34)cc2)c1` gave IDE exosite FP -9.46.
Screening COc1ccc(-c2ccc([C@H]3[C@@H](CO)N4C(=O)CN(C(=O)c5ccccn5)C[C@@H]34)cc2)cc1 returned IDE exosite FP inactive.
Screening O=C(C[C@@H]1C[C@@H]2c3cc(NS(=O)(=O)c4ccccc4)ccc3O[C@@H]2[C@H](CO)O1)N1CCOCC1 returned IDE exosite FP inactive.
`CCCC#Cc1ccc([C@@H]2[C@@H](CO)N3CCCCN(CCC)C[C@@H]23)cc1` gave IDE exosite FP inactive.
Screening Cc1ccccc1-c1ccc([C@@H]2[C@H](CO)N3CCCCN(S(=O)(=O)c4cn(C)cn4)C[C@@H]23)cc1 returned IDE exosite FP -16.
`CN(C)C(=O)c1ccc(-c2ccc(C3[C@@H]4CN(Cc5cccnc5)C[C@H]3N4)cc2)cc1` (some centres undefined) gave IDE exosite FP inactive.
CCS(=O)(=O)N1CCCCN2[C@H](CO)[C@@H](c3ccc(C#Cc4ccccc4OC)cc3)[C@@H]2C1 was read as IDE exosite FP -11.
For CCC(=O)N1CC(=O)N2[C@H](CO)[C@H](c3ccc(-c4cccnc4)cc3)[C@H]2C1 the results were IDE exosite FP -3.1.
COc1ccccc1S(=O)(=O)N1[C@@H]2CNC[C@H]1C2c1ccc(-c2ccncc2)cc1 (some centres undefined) was read as IDE exosite FP inactive.
Screening O=C(C1CCOCC1)N1CC(=O)N2[C@@H](CO)[C@@H](c3ccc(-c4ccccc4F)cc3)[C@@H]2C1 returned IDE exosite FP inactive.
For COCC#Cc1ccc([C@@H]2[C@@H](CO)N3CCCCN(Cc4cncnc4)C[C@@H]23)cc1 the results were IDE exosite FP inactive.
`O=C1CN(S(=O)(=O)Cc2ccccc2)C[C@@H]2[C@H](c3ccc(C#CC4CC4)cc3)[C@@H](CO)N12` gave IDE exosite FP inactive.
For COCCN(C[C@H]1N[C@H](CO)[C@@H]1c1ccc(-c2cccc(C#N)c2)cc1)C(C)=O the results were IDE exosite FP inactive.
COc1ccc2c3c([nH]c2c1)[C@H](CO)N(Cc1ccccc1F)CC31CN(CC2CC2)C1 was read as IDE exosite FP inactive.
For COc1ccccc1S(=O)(=O)N[C@H]1C=C[C@H](CC(=O)N2CCOCC2)O[C@H]1CO the results were IDE exosite FP inactive.
`COCC(=O)N1CC[C@H]2[C@H](CO)Nc3ccc(C#Cc4ccc(F)cc4)cc3[C@H]21` gave IDE exosite FP inactive.
